Test results: PubChem BioAssay (NCI)
This is part of a sample that, as a whole, favours compounds with a hit. Of some 83,000 tested, about 20% had one in any assay.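 Single-concentration screen, 48 h exposure, 96-well plates. Endpoint: percent growth. Below 10 = active.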 Unmarked numbers belong to inactive results. Active and inactive are the calls of the source.

How the values were obtained:
Assay in all cases: NCI-60 one-dose screen, 48 h (100 = growth as untreated, 0 = no growth, -100 = all killed)
SR leukemia = settings: 10 µM unless noted
RPMI-8226 leukemia = settings: 10 µM unless noted
OVCAR-8 ovarian = settings: 10 µM unless noted
OVCAR-5 ovarian = settings: 10 µM unless noted
OVCAR-4 ovarian = settings: 10 µM unless noted
SK-OV-3 ovarian = settings: 10 µM unless noted
IGROV1 ovarian = settings: 10 µM unless noted
OVCAR-3 ovarian = settings: 10 µM unless noted
HS 578T breast = settings: 10 µM
NCI/ADR-RES ovarian = settings: 10 µM unless noted
T-47D breast = settings: 10 µM unless noted
BT-549 breast = settings: 10 µM unless noted
MDA-MB-435 melanoma = settings: 10 µM unless noted
SW-620 colon = settings: 10 µM unless noted
MCF7 breast = settings: 10 µM unless noted
HCT-116 colon = settings: 10 µM unless noted
HCC-2998 colon = settings: 10 µM
KM12 colon = settings: 10 µM unless noted

| Structure (SMILES) | growth (SR leukemia) | growth (RPMI-8226 leukemia) | growth (OVCAR-8 ovarian) | growth (OVCAR-5 ovarian) | growth (OVCAR-4 ovarian) | growth (SK-OV-3 ovarian) | growth (IGROV1 ovarian) | growth (OVCAR-3 ovarian) | growth (HS 578T breast) | growth (NCI/ADR-RES ovarian) | growth (T-47D breast) | growth (BT-549 breast) | growth (MDA-MB-435 melanoma) | growth (SW-620 colon) | growth (MCF7 breast) | growth (HCT-116 colon) | growth (HCC-2998 colon) | growth (KM12 colon) |
| --- | --- | --- | --- | --- | --- | --- | --- | --- | --- | --- | --- | --- | --- | --- | --- | --- | --- | --- |
| CCc1nc2cc(/C=C/C(=O)NO)ccc2c(=O)n1CCc1ccc(F)cc1 | 10.7% | 6.42% (active) | 5.85% (active) | 25.7% | 25.4% | -16.3% (active) | 28% | -13.5% (active) | 52.6% | 4.25% (active) | -0.122% (active) | 23.8% | 17.3% | 6.35% (active) | 10.2% | 3.23% (active) | 32.4% | 12% |
| C=C1C(=O)O[C@H]2[C@H]1CC/C(C=Nc1c(N)cc(C(F)(F)F)cc1C(F)(F)F)=C\CC[C@@]1(C)O[C@@H]21 | 0.897% (active) | -18.7% (active) | 4.81% (active) | -9.13% (active) | -71.6% (active) | 48.8% | -46.3% (active) | -93.8% (active) | 16.7% | -23.1% (active) | -27% (active) | -31.5% (active) | -71.9% (active) | -54.9% (active) | -2.09% (active) | -72.8% (active) | -77.5% (active) | 14.4% |
| NC(=O)N1N=C(c2ccc(Cl)cc2)CC1c1cn(-c2ccccc2)nc1-c1ccc(Cl)cc1 (stereo not drawn) | 67.3% | 70.9% | 36.8% | 94.6% | 14% | 50.9% | 68.8% | 78.1% | 50.8% | 47.8% | 45.6% | 98.9% | 75.2% | 84.8% | 63.7% | 31.9% | 78.6% | 62.7% |
| COC(=O)[C@]12CC[C@@H](C)[C@H](C)[C@@H]1C1=CC[C@@H]3[C@@]4(C)C(C#N)=CC(C)=C4CC[C@@]3(C)[C@]1(C)CC2 | 68% | 76.7% | 103% | 91.9% | 88.3% | 99.3% | 106% | 88.9% | 97.5% | 89.2% | 68.2% | 98.7% | 88.1% | 87.2% | 90.1% | 68.4% | 80% | 84.6% |
| COC(=O)CNC(=O)[C@@H](OC)[C@@H]1Cc2cc3cc(OC4CC(OC5CC(O)C(O)C(C)O5)C(O)C(C)O4)c(C)c(O)c3c(O)c2C(=O)[C@H]1OC1CC(OC2CC(OC3CC(C)(O)C(O)C(C)O3)C(O)C(C)O2)C(O)C(C)O1 (stereo partly drawn) | 11.1% | 2.86% (active) | 12.4% | 16.4% | 2.95% (active) | 24.3% | 32% | 3.71% (active) | -6.65% (active) | 88.2% | 11.3% | -44.3% (active) | -39.2% (active) | 12.7% | 7.64% (active) | 3.52% (active) | -42.3% (active) |  |
| O=C(NO)c1ccc(Cn2c(=O)n(CCc3ccccc3)c(=O)c3ccccc32)cc1 | 20% | 25.8% | 20.2% | 76.5% | 19.2% | 26.3% | 41% | 13.8% | 68.9% | 57.5% | 29% | 52.4% | 19.1% | 20.9% | 27.9% | 4.18% (active) | 62.5% | 25.2% |
| NN1C(=O)CSC1=S | 98.5% | 102% | 111% | 96.8% | 105% | 98.6% | 110% | 110% | 101% | 114% | 104% | 93.5% | 100% | 111% | 94.8% | 96.8% | 110% | 106% |
| CCCCCCCCCCCC[n+]1ccccc1 | -20.7% (active) | -39.2% (active) | 0.812% (active) | 14.6% | 14.9% | -1.15% (active) | -37.5% (active) | -32.9% (active) | 6.1% (active) | 75.4% | 4.67% (active) | -37.4% (active) | -16.5% (active) | 10.7% | 5.23% (active) | 6.26% (active) | 9.96% (active) | -48.1% (active) |
